In PubChem BioAssay:
For some assays here: Potency and affinity values are given separately. Active and inactive are the calls of the source. Unless noted, no rule for the calls is given here.

How the values were obtained:
[1] = antimalarial activity against Dd2 strain (AID 2302;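 active = growth inhibition above 50% at the single 2 µM test dose, taken to imply half-maximal potency below 2 µM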;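 also: 0% = DMSO untreated growth and 100% = chloroquine plus artemisinin killed control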); conditions: P. falciparum Dd2 in RBCs, LDH growth readout, 72 h; at 2 µM; hits give high values
[2] = HepG2 cytotoxicity, primary screen, cytotoxicity control for P. falciparum antimalarial project, cell-based, ATP luminescence (AID 2303;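 active = inhibition above 50%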;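 also: 0% = DMSO wells and 100% = digitonin-killed cells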); conditions: HepG2 viability, 24-48 h, at 10 µM, hits give high values
[3] = target: L-lactate dehydrogenase (Plasmodium falciparum (isolate CDC / Honduras)) (UniProt Q27743); assay: PfLDH activity inhibition – cell lysate, 3D7 strain, counter-screen for P. falciparum growth inhibition project (AID 2304);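 also: 0% = vehicle and 100% = reference inhibitor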; conditions: P. falciparum 3D7 crude extract, LDH APAD/NBT absorbance; at 2 µM; hits give high values
[4] = inhibition of 3D7 malaria parasite growth – strain 3D7 (AID 2306);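 also: 0% = DMSO wells and 100% = chloroquine plus artemisinin control wells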; conditions: P. falciparum 3D7 erythrocytic growth, LDH absorbance, 72 h; at 2 µM; hits give high values
[5] = target: Calcium-dependent protein kinase 1 (Plasmodium falciparum (isolate 3D7)) (UniProt P62344); assay: PfCDPK1 kinase inhibitors, biochemical, TCAMS library (AID 1159585; cut-off not given, nearly all actives have IC50 up to about 0.98 µM;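 also: inhibitors leave more ATP so luminescence rises with inhibition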); conditions: recombinant PfCDPK1, Kinase-Glo ATP depletion luminescence
[6] = target: Plasmodium falciparum protein kinase 6 (PK6, PF3D7_1337100) (UniProt Q8IDW1); assay: PfPK6 kinase inhibitors, biochemical, TCAMS library (AID 1159586); conditions: recombinant PfPK6, Kinase-Glo ATP depletion luminescence
[7] = target: Protein kinase 7 (PK7), Plasmodium falciparum 3D7 (PF3D7_0213400) (UniProt Q7YTF7); assay: inhibition of Plasmodium PK7 catalytic activity – biochemical, TCAMS antimalarial set, Kinase-Glo luminescence (AID 1159587); conditions: recombinant PfPK7, Kinase-Glo ATP depletion luminescence
[8] = target: Calcium-dependent protein kinase 4 (Plasmodium falciparum (isolate 3D7)) (UniProt Q8IBS5); assay: PfCDPK4 kinase inhibitors, biochemical, TCAMS library (AID 1159588; cut-off not given, nearly all actives have IC50 up to about 0.91 µM); conditions: recombinant PfCDPK4, Kinase-Glo ATP depletion luminescence
Calcium-dependent protein kinase 4 (Plasmodium falciparum (isolate 3D7)), sequence (Q8IBS5 whole entry, looked up): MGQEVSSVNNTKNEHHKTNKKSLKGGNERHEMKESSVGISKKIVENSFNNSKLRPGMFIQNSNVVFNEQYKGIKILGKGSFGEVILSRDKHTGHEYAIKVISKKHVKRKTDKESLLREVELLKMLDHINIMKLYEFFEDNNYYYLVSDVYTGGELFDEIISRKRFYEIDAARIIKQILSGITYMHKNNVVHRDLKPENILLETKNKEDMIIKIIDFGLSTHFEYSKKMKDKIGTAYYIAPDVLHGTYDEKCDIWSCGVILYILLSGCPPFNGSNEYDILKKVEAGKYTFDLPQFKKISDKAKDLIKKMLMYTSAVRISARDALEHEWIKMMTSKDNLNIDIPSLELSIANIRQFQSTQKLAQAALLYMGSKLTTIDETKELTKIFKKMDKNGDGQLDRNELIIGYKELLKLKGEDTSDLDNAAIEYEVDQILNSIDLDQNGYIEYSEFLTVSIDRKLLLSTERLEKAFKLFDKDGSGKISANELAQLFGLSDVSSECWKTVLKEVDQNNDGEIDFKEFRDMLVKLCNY

Protein kinase 7 (PK7), Plasmodium falciparum 3D7 (PF3D7_0213400), sequence (Q7YTF7 1-343): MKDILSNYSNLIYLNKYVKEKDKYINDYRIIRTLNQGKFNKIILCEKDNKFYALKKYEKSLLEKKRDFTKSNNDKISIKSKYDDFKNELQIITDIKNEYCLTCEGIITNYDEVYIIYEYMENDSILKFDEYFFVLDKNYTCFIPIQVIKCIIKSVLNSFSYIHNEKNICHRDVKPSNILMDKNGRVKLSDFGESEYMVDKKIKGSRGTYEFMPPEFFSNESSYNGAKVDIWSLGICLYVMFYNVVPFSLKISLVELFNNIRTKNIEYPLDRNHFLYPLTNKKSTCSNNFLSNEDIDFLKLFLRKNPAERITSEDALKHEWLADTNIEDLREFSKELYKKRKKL
Plasmodium falciparum protein kinase 6 (PK6, PF3D7_1337100), sequence (Q8IDW1 1-305): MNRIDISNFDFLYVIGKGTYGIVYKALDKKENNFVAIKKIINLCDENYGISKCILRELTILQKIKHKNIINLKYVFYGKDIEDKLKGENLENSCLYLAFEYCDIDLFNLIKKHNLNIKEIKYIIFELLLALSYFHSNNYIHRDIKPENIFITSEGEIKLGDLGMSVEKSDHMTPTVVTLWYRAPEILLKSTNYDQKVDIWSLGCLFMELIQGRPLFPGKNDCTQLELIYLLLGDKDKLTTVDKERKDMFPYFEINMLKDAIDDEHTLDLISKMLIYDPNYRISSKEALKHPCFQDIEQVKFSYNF
L-lactate dehydrogenase (Plasmodium falciparum (isolate CDC / Honduras)), sequence (Q27743 whole entry, looked up): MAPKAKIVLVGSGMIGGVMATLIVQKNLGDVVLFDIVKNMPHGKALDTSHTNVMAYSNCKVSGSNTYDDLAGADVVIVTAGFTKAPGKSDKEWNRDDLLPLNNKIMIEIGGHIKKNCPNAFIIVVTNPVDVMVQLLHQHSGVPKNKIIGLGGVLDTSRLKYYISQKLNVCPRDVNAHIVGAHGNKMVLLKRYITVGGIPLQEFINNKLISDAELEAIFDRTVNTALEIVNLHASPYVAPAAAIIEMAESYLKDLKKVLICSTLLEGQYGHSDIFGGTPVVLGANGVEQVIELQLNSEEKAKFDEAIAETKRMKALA
Calcium-dependent protein kinase 1 (Plasmodium falciparum (isolate 3D7)), sequence (P62344 whole entry, looked up): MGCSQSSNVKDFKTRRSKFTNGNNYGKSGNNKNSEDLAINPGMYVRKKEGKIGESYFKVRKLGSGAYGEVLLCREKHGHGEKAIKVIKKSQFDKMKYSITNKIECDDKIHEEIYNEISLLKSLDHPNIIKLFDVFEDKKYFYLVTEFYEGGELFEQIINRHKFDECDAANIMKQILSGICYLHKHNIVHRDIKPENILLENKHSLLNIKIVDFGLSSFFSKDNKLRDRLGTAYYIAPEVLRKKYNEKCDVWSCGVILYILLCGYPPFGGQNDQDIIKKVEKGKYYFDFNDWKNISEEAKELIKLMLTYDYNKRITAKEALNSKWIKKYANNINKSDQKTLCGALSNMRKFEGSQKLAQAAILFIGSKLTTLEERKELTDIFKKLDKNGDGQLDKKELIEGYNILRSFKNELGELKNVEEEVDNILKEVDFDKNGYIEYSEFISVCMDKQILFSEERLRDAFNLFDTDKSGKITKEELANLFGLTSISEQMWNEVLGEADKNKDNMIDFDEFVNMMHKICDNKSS

Cc1ccc(Nc2nc(C)cc(NC3CC3)n2)cc1
inactive: growth inhibition [1] 15% | inhibition [2] -4% | inhibition [3] 5% | outcome [5] | outcome [6] | outcome [7] | outcome [8]
active: growth inhibition [4] 97%

COc1ccc(C2SCC(=O)N2CCc2ccc(OC)c(OC)c2)cc1 (stereo not given)
inactive: growth inhibition [1] 2% | inhibition [2] 19% | inhibition [3] 1% | outcome [5] | outcome [6] | outcome [7] | outcome [8]
active: growth inhibition [4] 96%

CN(C)c1ccc(CN2CCC(NC(=O)c3ccc(-c4ccccc4Cl)s3)CC2)cc1
active: growth inhibition [4] 82%
inactive: growth inhibition [1] 27% | inhibition [2] 35% | inhibition [3] -1% | outcome [5] | outcome [6] | outcome [7] | outcome [8]

N#Cc1cccc(Nc2nccc(Nc3ccc(Oc4ccccc4)cc3)n2)c1
inactive: growth inhibition [1] 17% | inhibition [2] 12% | inhibition [3] -6% | outcome [5] | outcome [6] | outcome [7] | outcome [8]
active: growth inhibition [4] 94%

OCCN1CCN(C2Cc3ccc(F)cc3Sc3ccc(Cl)cc32)CC1 (stereo not given)
inactive: growth inhibition [1] 26% | inhibition [3] 3% | outcome [5] | outcome [6] | outcome [7] | outcome [8]
active: inhibition [2] 56% | growth inhibition [4] 98%

CCCOc1ccc(-c2nonc2NC(=O)c2cccc(OC)c2)cc1OCCC
inactive: inhibition [2] 18% | inhibition [3] 0% | outcome [5] | outcome [6] | outcome [7] | outcome [8]
active: growth inhibition [1] 100% | growth inhibition [4] 94%

CC(=O)c1c(Nc2c(C)cc(C)cc2C)oc(C)cc1=O
inactive: inhibition [2] 7% | inhibition [3] 7% | outcome [5] | outcome [6] | outcome [7] | outcome [8]
active: growth inhibition [1] 83% | growth inhibition [4] 95%

CC(C)CNCc1ccc(-c2cccc(CN(CCN(C)C)C(=O)NCCc3ccccc3)c2)cc1
inactive: growth inhibition [1] 37% | inhibition [2] 33% | inhibition [3] -6% | outcome [5] | outcome [6] | outcome [7] | outcome [8]
active: growth inhibition [4] 91%

CCN(CC)c1nc(-c2ccccc2)cc(-c2ccccc2)c1C#N
inactive: inhibition [2] -7% | inhibition [3] 2% | outcome [5] | outcome [6] | outcome [7] | outcome [8]
active: growth inhibition [1] 66% | growth inhibition [4] 100%

Clc1ccc(Cn2nc(Br)nc2Br)c(Cl)c1
active: growth inhibition [1] 96% | growth inhibition [4] 96%
inactive: inhibition [2] 4% | inhibition [3] 2% | outcome [5] | outcome [6] | outcome [7] | outcome [8]

Nc1c(Cl)cc(C(O)CNCCCCCOCCCc2ccc3ncccc3c2)cc1Cl (stereo not given)
inactive: inhibition [2] 24% | inhibition [3] -8% | outcome [5] | outcome [6] | outcome [7] | outcome [8]
active: growth inhibition [1] 77% | growth inhibition [4] 96%

CCN(CC)CCCNc1nccc(N2CCc3ncnc(Nc4ccc(OCc5cccc(F)c5)c(Cl)c4)c3C2)n1
active: growth inhibition [1] 95% | inhibition [2] 100% | growth inhibition [4] 101%
inactive: inhibition [3] 7% | outcome [5] | outcome [6] | outcome [7] | outcome [8]

CC1CCCN(S(=O)(=O)c2ccc(NC(=O)c3cc(-c4ccccc4O)n[nH]3)cc2)C1 (stereo not given)
active: growth inhibition [4] 93%
inactive: growth inhibition [1] 49% | inhibition [2] 12% | inhibition [3] 3% | outcome [5] | outcome [6] | outcome [7] | outcome [8]

CCN(CC)CCN(Cc1ccc(-c2ccc(C(F)(F)F)cc2)cc1)C(=O)Cn1cc(CCCCc2cccc(F)c2F)c(=O)c2ccccc21
inactive: growth inhibition [1] 22% | inhibition [2] 18% | inhibition [3] -5% | outcome [5] | outcome [6] | outcome [7] | outcome [8]
active: growth inhibition [4] 90%

Cc1ccc(-c2nnc(Nc3ccc(C(=O)N4CCCCC4)cc3)c3ccccc23)cc1S(=O)(=O)NCC1CCCO1 (stereo not given)
active: growth inhibition [1] 99% | growth inhibition [4] 99%
inactive: inhibition [2] -5% | inhibition [3] -4% | outcome [5] | outcome [6] | outcome [7] | outcome [8]

O=C(/C=C/c1ccc(Cl)cc1Cl)N1CCC(CCN2CCC(c3c[nH]c4ccccc34)CC2)CC1
inactive: growth inhibition [1] 37% | inhibition [3] -6% | outcome [5] | outcome [6] | outcome [7] | outcome [8]
active: inhibition [2] 94% | growth inhibition [4] 98%

COc1cccc(CNC[C@@H](O)[C@H](Cc2ccccc2)NC(=O)c2cc(C3CCCC3)cc(N3CCCCS3(=O)=O)c2)c1
active: growth inhibition [1] 83% | growth inhibition [4] 96%
inactive: inhibition [2] 7% | inhibition [3] 4% | outcome [5] | outcome [6] | outcome [7] | outcome [8]

CCN(CC)CCN(Cc1ccc(-c2ccc(C(F)(F)F)cc2)cc1)C(=O)Cn1c(CCc2cc(F)ccc2F)nc(=O)c2ccccc21
active: growth inhibition [1] 52% | growth inhibition [4] 98%
inactive: inhibition [2] 42% | inhibition [3] 4% | outcome [5] | outcome [6] | outcome [7] | outcome [8]

COc1ccc2nccc([C@@H](O)CN3CCC(NCc4ccc5c(c4)OCCO5)CC3)c2c1
inactive: inhibition [2] 9% | inhibition [3] -4% | outcome [5] | outcome [6] | outcome [7] | outcome [8]
active: growth inhibition [1] 92% | growth inhibition [4] 101%

O=C(Nc1ccc(OC2CCN(Cc3ccsc3)C2)c(Cl)c1)c1ccc2ncccc2c1 (stereo not given)
active: inhibition [2] 84% | growth inhibition [4] 88%
inactive: growth inhibition [1] 10% | inhibition [3] -1% | outcome [5] | outcome [6] | outcome [7] | outcome [8]

CCN(CC)CCNc1nc(C=Cc2ccc(Cl)cc2)nc2cc3ccccc3cc12
active: growth inhibition [1] 99% | inhibition [2] 83% | growth inhibition [4] 100%
inactive: inhibition [3] -3% | outcome [5] | outcome [6] | outcome [7] | outcome [8]

O=C(NC1CCCc2ccccc21)[C@@H]1CCCN1C(=O)c1ccc(O)c(-c2cccc([N+](=O)[O-])c2)c1 (stereo not given in full)
inactive: inhibition [2] -5% | inhibition [3] 5% | outcome [5] | outcome [6] | outcome [7] | outcome [8]
active: growth inhibition [1] 99% | growth inhibition [4] 99%

Cc1ccc(Nc2nccc(NCC(O)c3cccc(C(F)(F)F)c3)n2)cc1 (stereo not given)
inactive: inhibition [2] 19% | inhibition [3] -6% | outcome [5] | outcome [6] | outcome [7] | outcome [8]
active: growth inhibition [1] 74% | growth inhibition [4] 99%

CC(=O)Nc1nc(C(=O)Nc2cccc(-c3ccc4c(cnn4CC4CC4)c3)c2)cs1
active: growth inhibition [1] 67% | growth inhibition [4] 95%
inactive: inhibition [2] 16% | inhibition [3] 2% | outcome [5] | outcome [6] | outcome [7] | outcome [8]

C=CCNc1cc(-c2ccccn2)nc(-c2ccccn2)n1
inactive: inhibition [3] -2% | outcome [5] | outcome [6] | outcome [7] | outcome [8]
active: growth inhibition [1] 79% | inhibition [2] 78% | growth inhibition [4] 94%

COc1ccc(CNC2CCN(C)CC2)cc1-c1ccc(S(=O)(=O)NCc2ccccc2)s1
active: growth inhibition [1] 101% | inhibition [2] 62% | growth inhibition [4] 101%
inactive: inhibition [3] 0% | outcome [5] | outcome [6] | outcome [7] | outcome [8]

Cc1ccc(C(=O)Nc2ccc(C)c(OC3CCN(CCC(C)C)C3)c2)cc1 (stereo not given)
active: growth inhibition [1] 53% | growth inhibition [4] 99%
inactive: inhibition [2] 6% | inhibition [3] -13% | outcome [5] | outcome [6] | outcome [7] | outcome [8]

O=C(Nc1ccc(C(F)(F)F)cc1)c1ccc(S(=O)(=O)NC2CCN(CC3CCCCC3)C2)cc1 (stereo not given)
active: growth inhibition [4] 99%
inactive: growth inhibition [1] 16% | inhibition [2] 33% | inhibition [3] 5% | outcome [5] | outcome [6] | outcome [7] | outcome [8]

CC(C)(C)C1CCC(CC2=C(C(=O)O)c3ccccc3C2=O)CC1 (stereo not given)
active: growth inhibition [1] 56% | growth inhibition [4] 91%
inactive: inhibition [2] -4% | inhibition [3] -1% | outcome [5] | outcome [6] | outcome [7] | outcome [8]

CCCSc1nc2c(c(=O)n1CCc1ccccc1)C1(CCCC1)Cc1ccccc1-2
active: growth inhibition [1] 53% | growth inhibition [4] 99%
inactive: inhibition [2] 46% | inhibition [3] -4% | outcome [5] | outcome [6] | outcome [7] | outcome [8]

Cc1ncsc1CCN1C(=O)CC2(C1=O)C(=O)N(Cc1ccccc1)c1ccc(Cl)cc12 (stereo not given)
active: growth inhibition [4] 86%
inactive: growth inhibition [1] 46% | inhibition [2] 0% | inhibition [3] 1% | outcome [5] | outcome [6] | outcome [7] | outcome [8]

Cc1cc(OCC2CCN(c3ncc(C(=O)NC4CC4)cc3Cl)CC2)ccc1F
active: growth inhibition [1] 96% | growth inhibition [4] 96%
inactive: inhibition [2] 16% | inhibition [3] 5% | outcome [5] | outcome [6] | outcome [7] | outcome [8]

O=C(Nc1cccc(-c2cccc(-c3nc4ccccc4[nH]3)c2)c1)c1ccoc1
inactive: growth inhibition [1] 36% | inhibition [2] 19% | inhibition [3] 5% | outcome [5] | outcome [6] | outcome [7] | outcome [8]
active: growth inhibition [4] 85%

COCC(C)n1c(SC(C)C(=O)Nc2cc([N+](=O)[O-])ccc2Cl)nc2ccccc2c1=O (stereo not given)
inactive: inhibition [2] -8% | inhibition [3] 2% | outcome [5] | outcome [6] | outcome [7] | outcome [8]
active: growth inhibition [1] 94% | growth inhibition [4] 95%

COc1ccc2c(NN=Cc3cccc([N+](=O)[O-])c3)ccnc2c1
inactive: inhibition [2] -10% | inhibition [3] 5% | outcome [5] | outcome [6] | outcome [7] | outcome [8]
active: growth inhibition [1] 99% | growth inhibition [4] 101%

COc1ccc2ccc(F)c(CC(=O)N3CCOC(CNCc4cccc(-c5ccc(F)cc5)n4)C3)c2n1 (stereo not given)
inactive: growth inhibition [1] 1% | inhibition [2] 5% | inhibition [3] 6% | outcome [5] | outcome [6] | outcome [7] | outcome [8]
active: growth inhibition [4] 92%

CN1CCN(c2cc(NC(=O)c3ccc(-c4ccc(Cl)cc4)cc3)ccc2Cl)CC1
active: growth inhibition [4] 99%
inactive: growth inhibition [1] 33% | inhibition [2] 30% | inhibition [3] -2% | outcome [5] | outcome [6] | outcome [7] | outcome [8]

O=C(Nc1ccc(-c2nc3ccccc3[nH]2)cc1)c1ccc(-c2cccc([N+](=O)[O-])c2)o1
active: growth inhibition [1] 97% | growth inhibition [4] 101%
inactive: inhibition [2] 47% | inhibition [3] -2% | outcome [5] | outcome [6] | outcome [7] | outcome [8]

CCN(CC)C(=O)C1CCCN(c2cc(C)nc(Nc3ccc(Cl)cc3)n2)C1 (stereo not given)
active: growth inhibition [1] 64% | growth inhibition [4] 94%
inactive: inhibition [2] 13% | inhibition [3] 1% | outcome [5] | outcome [6] | outcome [7] | outcome [8]

COc1ccc(CN(C)CCOc2ccc(NC(=O)c3cccc4c(=O)c5cc(SC)ccc5[nH]c34)cc2)cc1OC
active: growth inhibition [1] 98% | inhibition [2] 67% | growth inhibition [4] 96%
inactive: inhibition [3] 1% | outcome [5] | outcome [6] | outcome [7] | outcome [8]
